# Measurements reported in PubChem BioAssay (NCI).
# About 79,000 compounds went through this panel and 15% of them were active in at least one assay; those are over-represented in the sample as a whole. Active and inactive are the calls of the source. No stated cut-off is given here; in the data, active means growth inhibition above about 70%; inactive means the rest.
# Experiment: NCI Yeast Anticancer Drug Screen. Data for the rad50 strain (AID 155);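 further: 0% = growth of vehicle-only cultures of the same strain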
# Settings: S. cerevisiae rad50 strain growth inhibition; at 50.0 µM; stronger effect = higher value
# How it was run: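 Vehicle-treated cultures provide the reference for the growth inhibition reported for compound-exposed, repair-deficient yeast.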
row,Structure (SMILES),growth inhibition
1,Nc1ccnc(SCCCCc2ccccc2)n1,15.6% (inactive)
2,CC(=O)Nc1c(Nc2ccccc2)[nH]c(C)nc1=S,-5.55% (inactive)
3,CCN(CC)C(=O)CC1(O)CCCCC1,-9.7% (inactive)
4,CC(O)CN1CCN(CN(CC(C)O)CC(C)O)CC1 (stereo not given),0.55% (inactive)
5,O=c1cn[nH]c(=O)[nH]1,35.4% (inactive)
6,COc1ccc(NC(=O)C2C(=O)N(c3ccc(OC)cc3)C(=O)/C2=N\NC(N)=O)cc1 (stereo not given),-8.9% (inactive)
7,O=C1c2ccccc2-c2ccc3c4ccc5c6c(ccc(c7ccc1c2c73)c64)C(=O)c1ccccc1-5,53.2% (inactive)
8,CC(C)CCC(C)(C)COC(=O)c1ccc([N+](=O)[O-])cc1 (tested in a mixture with another compound),36.5% (inactive)
9,CCOC(=O)Cc1cc(C)c2ccccc2n1,-7.75% (inactive)
10,CCOC(=O)NOC1CCCCO1 (stereo not given),1.05% (inactive)
11,O=c1cc(CC2(O)CCCCC2)c2ccccc2[nH]1,-3.95% (inactive)
12,CN=NNc1ccc(C#N)cc1,7.3% (inactive)
13,Cc1c2c(n3c(nc4ccccc43)c1C#N)SCC2,-51.3% (inactive)
14,O=[N+]([O-])c1ccc(N=C/C=C/Nc2ccc([N+](=O)[O-])cc2)cc1,5% (inactive)
15,Cc1ccc(S(=O)(=O)N(C)c2cc(Cl)c(I)cc2Cl)cc1,38.9% (inactive)
16,CCCCCCCCCCCCCCCC(O)S(=O)(=O)O (stereo not given),-27.2% (inactive)
17,CC(C)NC(N)=O,29.8% (inactive)
18,Cn1cc(C(=O)C2CCCCC2)ccc1=O,-4.6% (inactive)
19,Cc1cc2c(=O)[nH]c(=S)[nH]c2cn1,8% (inactive)
20,CCN(CC)CCNC(=O)c1ccc(C)c(OCc2ccccc2)c1[N+](=O)[O-],-9.4% (inactive)

row,Structure (SMILES),growth inhibition
1,CCCCC(=O)Nc1ccc(S(=O)(=O)O)c(N=NC2C(=O)N(c3ccccc3)N=C2C)c1 (stereo not given),27.1% (inactive)
2,CC1(C)CC23C4COC(=O)C2CCC1C3CC4=O (stereo not given),-7.25% (inactive)
3,CC/C(SC)=[N+](\C)[O-],3.9% (inactive)
4,CCOc1ncc(C(O)c2ccc(F)cc2)c(OCC)n1 (stereo not given),17.1% (inactive)
5,O=C1OC(/C=C/c2ccccc2)=NC/1=C\c1ccc(Cl)cc1,23.4% (inactive)
6,NC(=O)CC(N)C(N)=O (stereo not given),-8.25% (inactive)
7,COC(=O)CC1(O)C(C=C(C)C)C(C(=O)OC)C(=O)C(C(=O)OC)C1C(=O)OC (stereo not given),-10.8% (inactive)
8,CCN(CC)Cc1ccccc1COC(=O)c1cccc(Cl)c1,19.6% (inactive)
9,O=C(O)c1cccc(C(=O)O)[n+]1[O-],6.05% (inactive)
10,CN(C)c1noc2c1c(=O)n(C)c(=O)n2C,-27.8% (inactive)
11,COc1ccc(C(=O)CCC(=O)O)c(C)c1,7.45% (inactive)
12,O=C(O)CC1CC(=O)OC1(c1ccccc1)c1ccccc1 (stereo not given),18% (inactive)
13,CC1(N)CCC(C(C)(C)N)CC1 (stereo not given),28.1% (inactive)
14,O=C(c1ccccc1)[C@@H]1C[C@H](Sc2ccccc2)c2cc(Cl)ccc2N1,39.7% (inactive)
15,COC(=O)C1(Cc2ccccc2)Cc2ccccc2C1,24.7% (inactive)
16,C[N+](C)(C)CCOC(=O)/C=C/c1cnc[nH]1,9.7% (inactive)
17,CC(=O)Oc1ccc[nH]c1=O,5.25% (inactive)
18,O=C1OCC2=C1C(c1ccc3c(c1)OCO3)c1cc3c(cc1O2)OCO3 (stereo not given),-6.8% (inactive)
19,Clc1ccc(CSc2ccc3nncc(SCc4ccc(Cl)cc4Cl)c3c2)c(Cl)c1,36% (inactive)
20,CCCC(=O)OCCOc1ccccc1,18.1% (inactive)

# Experiment: NCI Yeast Anticancer Drug Screen. Data for the mec2-1 strain (AID 157)
# Settings: S. cerevisiae mec2-1 strain, at 50.0 µM, stronger effect = higher value
# How it was run: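 Compounds were applied to mec2-1 yeast cells. Their growth was then compared with that of vehicle-treated cultures to give growth inhibition.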
row,Structure (SMILES),growth inhibition
1,Nc1ccnc(SCCCCc2ccccc2)n1,64.4% (inactive)
2,CC(=O)Nc1c(Nc2ccccc2)[nH]c(C)nc1=S,-9.35% (inactive)
3,CCN(CC)C(=O)CC1(O)CCCCC1,-11.2% (inactive)
4,CC(O)CN1CCN(CN(CC(C)O)CC(C)O)CC1 (stereo not given),7.25% (inactive)
5,O=c1cn[nH]c(=O)[nH]1,0.7% (inactive)
6,COc1ccc(NC(=O)C2C(=O)N(c3ccc(OC)cc3)C(=O)/C2=N\NC(N)=O)cc1 (stereo not given),-24.9% (inactive)
7,O=C1c2ccccc2-c2ccc3c4ccc5c6c(ccc(c7ccc1c2c73)c64)C(=O)c1ccccc1-5,23.4% (inactive)
8,CC(C)CCC(C)(C)COC(=O)c1ccc([N+](=O)[O-])cc1 (tested in a mixture with another compound),15.1% (inactive)
9,CCOC(=O)Cc1cc(C)c2ccccc2n1,-5.65% (inactive)
10,CCOC(=O)NOC1CCCCO1 (stereo not given),-6.8% (inactive)
11,O=c1cc(CC2(O)CCCCC2)c2ccccc2[nH]1,0.3% (inactive)
12,CN=NNc1ccc(C#N)cc1,1.4% (inactive)
13,Cc1c2c(n3c(nc4ccccc43)c1C#N)SCC2,-49.3% (inactive)
14,O=[N+]([O-])c1ccc(N=C/C=C/Nc2ccc([N+](=O)[O-])cc2)cc1,0.7% (inactive)
15,Cc1ccc(S(=O)(=O)N(C)c2cc(Cl)c(I)cc2Cl)cc1,-5.05% (inactive)
16,CCCCCCCCCCCCCCCC(O)S(=O)(=O)O (stereo not given),-24.9% (inactive)
17,CC(C)NC(N)=O,16% (inactive)
18,Cn1cc(C(=O)C2CCCCC2)ccc1=O,-11.8% (inactive)
19,Cc1cc2c(=O)[nH]c(=S)[nH]c2cn1,7% (inactive)
20,CCN(CC)CCNC(=O)c1ccc(C)c(OCc2ccccc2)c1[N+](=O)[O-],-9.25% (inactive)

row,Structure (SMILES),growth inhibition
1,CCCCC(=O)Nc1ccc(S(=O)(=O)O)c(N=NC2C(=O)N(c3ccccc3)N=C2C)c1 (stereo not given),-10.6% (inactive)
2,CC1(C)CC23C4COC(=O)C2CCC1C3CC4=O (stereo not given),-18.1% (inactive)
3,CC/C(SC)=[N+](\C)[O-],-6.9% (inactive)
4,CCOc1ncc(C(O)c2ccc(F)cc2)c(OCC)n1 (stereo not given),-3.95% (inactive)
5,O=C1OC(/C=C/c2ccccc2)=NC/1=C\c1ccc(Cl)cc1,14.1% (inactive)
6,NC(=O)CC(N)C(N)=O (stereo not given),-33.1% (inactive)
7,COC(=O)CC1(O)C(C=C(C)C)C(C(=O)OC)C(=O)C(C(=O)OC)C1C(=O)OC (stereo not given),-7.15% (inactive)
8,CCN(CC)Cc1ccccc1COC(=O)c1cccc(Cl)c1,3.7% (inactive)
9,O=C(O)c1cccc(C(=O)O)[n+]1[O-],-22.6% (inactive)
10,CN(C)c1noc2c1c(=O)n(C)c(=O)n2C,-9.95% (inactive)
11,COc1ccc(C(=O)CCC(=O)O)c(C)c1,13.1% (inactive)
12,O=C(O)CC1CC(=O)OC1(c1ccccc1)c1ccccc1 (stereo not given),11.6% (inactive)
13,CC1(N)CCC(C(C)(C)N)CC1 (stereo not given),-8.75% (inactive)
14,O=C(c1ccccc1)[C@@H]1C[C@H](Sc2ccccc2)c2cc(Cl)ccc2N1,-10.5% (inactive)
15,COC(=O)C1(Cc2ccccc2)Cc2ccccc2C1,36.1% (inactive)
16,C[N+](C)(C)CCOC(=O)/C=C/c1cnc[nH]1,10.9% (inactive)
17,CC(=O)Oc1ccc[nH]c1=O,-22.1% (inactive)
18,O=C1OCC2=C1C(c1ccc3c(c1)OCO3)c1cc3c(cc1O2)OCO3 (stereo not given),-10.9% (inactive)
19,Clc1ccc(CSc2ccc3nncc(SCc4ccc(Cl)cc4Cl)c3c2)c(Cl)c1,5.8% (inactive)
20,CCCC(=O)OCCOc1ccccc1,2.3% (inactive)
